Reference: PubChem BioAssay (NCI)
Where “and” joins values, the source holds several entries; their conditions need not be identical. Equal values may be shown once. Compounds without any hit were thinned out: in the full panel of roughly 83,000, 20% have a hit.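 The test compound was applied at a single concentration to cells in 96-well plates for 48 hours, and percent growth was recorded.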 Calls of active or inactive are those of the source.

These compounds were tested on MDA-MB-468 breast (assay: NCI-60 one-dose screen, 48 h (100 = growth as untreated, 0 = no growth, -100 = all killed)). Conditions: 4.75 µM.
Experimental: Growth inhibition of the MDA-MB-468 human Breast tumor cell line is measured as a screen for anti-cancer activity. Cells are grown in 96 well plates and exposed to the test compound for 48 hours. Compounds are tested at a single concentration, which is 10^-5 M for most compounds. The reported endpoint is percent growth (GI% or GIPRCNT), where numbers from 0 - 100% represent growth inhibition, and numbers from -100% - 0 represent cell death. For example, a value of 40 represents 60% growth inhibition. A value of 0 means no net growth occurred over the course of the experiment. A value of -40 indicates 40% of cells at the beginning of the experiment died by the end of the experiment. A value of -100 means all cells are dead at the end of the experiment.
NCI-60 Human Tumor Cell Lines Screen was performed using the standard one-dose NCI protocol, which is described in more detail at https://dtp.cancer.gov/discovery_development/nci-60/default.htm.
Compounds with GIPRCNT values below 10 were considered active. Activity score was based on GIPRCNT using the following formula: […]
Score is 0 for GIPRCNT values of 100 or above, 50 for GIPRCNT values of 0, and 100 for GIPRCNT values of -100.

| Structure (SMILES) | growth |
| --- | --- |
| CC(=O)OCC1OC([S-])C(OC(C)=O)C(OC(C)=O)C1OC(C)=O.[Au+].c1ccc(CN2[CH-]N(Cc3ccccc3)C(c3ccccc3)=C2c2ccccc2)cc1 | -23.8% (active) |

Same assay, conditions: 10 µM

| Structure (SMILES) | growth |
| --- | --- |
| CC(=O)OCC1OC([S-])C(OC(C)=O)C(OC(C)=O)C1OC(C)=O.[Au+].c1ccc(CN2[CH-]N(Cc3ccccc3)C(c3ccccc3)=C2c2ccccc2)cc1 | -41.9% (active) |

Same assay, conditions: 10 µM unless noted

| Structure (SMILES) | growth |
| --- | --- |
| C[C@@H]1O[C@@H](O[C@H]2CC[C@@]3(C)[C@H](CCC4[C@@H]3C(O)C[C@]3(C)[C@@H](c5ccc(=O)oc5)CC[C@]43O)C2)[C@H](O)[C@H](O)[C@H]1O (stereo not given in full) | -59.8% (active) |
| C=C1C(=O)O[C@H]2[C@H]1CC/C(COC(=O)C(=O)c1cn(Cc3ccccc3)c3ccccc13)=C\CC[C@@]1(C)O[C@@H]21 | -60.5% (active) |
| Nc1ccc2c(c1)oc1ccccc12 | 92.6% (inactive) |
| CC(=O)OC1CC2(O)C(CCC3(C)C(c4ccc(=O)oc4)CCC32O)C2(C)CCC(OC3OC(CO)C(O)C(O)C3O)C=C12 (stereo not given) | -34.6% (active) |
| CCOP(=O)(OCC)C(O)c1ccccc1Cl (stereo not given) | 103% (inactive) |
| NCCc1ccc(OCc2ccccc2)c(OCc2ccccc2)c1 | 48.5% (inactive) |
| COc1cc2cc(C(=O)N3C[C@@H](CCl)c4c3cc(OC(=O)N3CCN(C)[C@@H]5CSSC[C@H]53)c3ccccc43)[nH]c2c(OC)c1OC | -86.3% (active) |
| CCCCNC(c1ccc(Cl)cc1)C(O)c1ccc(Cl)cc1 (stereo not given) | -14.6% (active) |
| Oc1c(CCl)cc(Cl)cc1CCl | 113% (inactive) |
| N#[N+]c1cnc([O-])[nH]c1=O | 88.4% (inactive) |
| CN(CCCl)c1ccc(/C=C/C2=[N+](C)c3ccccc3C2(C)C)cc1 | -1.54% (active) |
| CC(C)c1cc([N+](=O)[O-])cc([N+](=O)[O-])c1O | 96.7% (inactive) |
| Clc1cccc(Cl)c1Cl | 107% (inactive) |
| CCCC(C)(C)c1ccc2c(c1)OC(C)(C)[C@@H]1CC=C(C)C[C@@H]21 | 97.6% (inactive) |
| C[S+]1C=Cc2ccccc2C1c1ccc(Cl)cc1 (stereo not given) | -40.7% (active) |
| OCCN=Cc1c[nH]c2ccccc12 | 119% (inactive) |
| C=CC[PH+](c1ccccc1)c1ccccc1.C=CC[PH+](c1ccccc1)c1ccccc1.[Cl][Pt][Cl] | -20.5% (active) |
| CC(=O)OC1C(OC/C2=C/C3[C@@H](C(C)C)CC=C(C)[C@@H]3CC(OC(=O)/C=C/c3cn(C)cn3)[C@]3(C)C=C[C@@]2(O)O3)OCC(O)C1O (stereo not given in full) | -19.2% (active) |
| Oc1ccc2c3c1O[C@H]1c4[nH]c5ccccc5c4C[C@@]4(O)C(C2)N(CC2CC2)CC[C@]314 | 90.5% (inactive) |

| Structure (SMILES) | growth |
| --- | --- |
| [Au+].[N-]=C=O.c1ccc(CN2[CH-]N(Cc3ccccc3)C(c3ccccc3)=C2c2ccccc2)cc1 | 72.7% (inactive) |
| n1nc(-c2nonc2-c2nn[nH]n2)n[nH]1 | 101% (inactive) |
| CCCCCCCCCCCC1CCCC(C)N1 (stereo not given) | 73.3% (inactive) |
| CC(C)c1cccc(C(C)C)c1O | 101% (inactive) and 94.3% (inactive) |
| O=[N+]([O-])c1ccc2cnn(CSP(=S)(c3ccccc3)c3ccccc3)c2c1 | 43.1% (inactive) |
| CSc1cc(/C=C(\C)[C@@H]2C[C@@H]3O[C@]3(C)CCC[C@H](C)[C@H](O)[C@@H](C)C(=O)C(C)(C)[C@@H](O)CC(=O)O2)n(CCNC(=O)OC(C)(C)C)n1 | 66% (inactive) |
| CC1=C(SCCC(=O)OCC(=O)NCCC[Te]c2ccccc2)C(=O)c2ccccc2C1=O | 9.39% (active) |
| CCOP(=O)(Cc1ccc(C#N)cc1)OCC | 108% (inactive) |
| CCOC(=O)[C@@H](C)C[C@H](Cc1ccccc1)NC(=O)c1csc([C@@H](C[C@H](C(C)C)N(C)C(=O)[C@H](CCC(C)C)NC(=O)[C@H]2CCCCN2C)OC(C)=O)n1 | 5.73% (active) |
| COC(=O)C[Se]C(=O)c1ccccc1OC(C)=O | 34.8% (inactive) |
| Cn1cc(-c2csc(-c3cn(CCCCN4CCOCC4)c4ccc(F)cc34)n2)c2cccnc21 | 65% (inactive) |
| Cc1cc(N(CCCl)CCCl)ccc1C=Nc1ccc(-c2csc(Cc3ccccc3)n2)cc1 | 39.3% (inactive) |
| CCOc1ccccc1C(=O)OCC(Cl)(Cl)Cl | 110% (inactive) |
| O=C(/C=C/c1ccco1)c1nc2ccccc2n1Cc1ccc(F)cc1 | 24% (inactive) |
| CC[C@H](C)[C@H](NC(=O)[C@H]1CCCCN1C)C(=O)N(C)[C@H](C[C@@H](OC(C)=O)c1nc(C(=O)N[C@@H](Cc2ccccc2)C[C@H](C)C(=O)OC)cs1)C(C)C | -7.99% (active) |
| CN1CCC(c2c[nH]c3ccccc23)C1 (stereo not given) | 116% (inactive) |
| C=CC1CN2CCC1CC2C(O)c1ccnc2ccccc12 (stereo not given) | 107% (inactive) |
| C[CH2][Pb]([CH2]C)([CH2]C)[O]C(=O)c1ccc(N)cc1 | -11.9% (active) |
| Cc1cc(C)nc(C)c1.[Cl][Hg][Cl] | 113% (inactive) |
